An excerpt weighted towards active compounds, which were near 3.4% of everything screened.
FBW7 activator: FBW7 E3 ligase activators, primary screen, biochemical, AlphaScreen, human; F-box/WD repeat-containing protein 7 (Homo sapiens), Q969H0; AlphaScreen FBW7–phospho-cyclin E peptide binding, activator screen; normalized activity (activation), % at 26.1 µM; 0.13% of 650,000 active; AID 1259310, 2017; in the data active means normalized activity above about 1.9%;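 further: purified mutant Fbw7 with reduced substrate affinity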
GPR151 ag: activators of human GPR151, primary screen, cell-based, PathHunter beta-arrestin, luminescence | activation, % at 11.2 µM | G-protein coupled receptor 151 (Homo sapiens), Q8TDV0 | PathHunter beta-arrestin GPR151 cells | 1% of 650,000 active | AID 1508602, 2020; in the data active means activation above about 4.9%;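 further: 0% = median of compound wells and 100% = cells with positive control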
Target sequence (Q8TDV0 whole entry, looked up): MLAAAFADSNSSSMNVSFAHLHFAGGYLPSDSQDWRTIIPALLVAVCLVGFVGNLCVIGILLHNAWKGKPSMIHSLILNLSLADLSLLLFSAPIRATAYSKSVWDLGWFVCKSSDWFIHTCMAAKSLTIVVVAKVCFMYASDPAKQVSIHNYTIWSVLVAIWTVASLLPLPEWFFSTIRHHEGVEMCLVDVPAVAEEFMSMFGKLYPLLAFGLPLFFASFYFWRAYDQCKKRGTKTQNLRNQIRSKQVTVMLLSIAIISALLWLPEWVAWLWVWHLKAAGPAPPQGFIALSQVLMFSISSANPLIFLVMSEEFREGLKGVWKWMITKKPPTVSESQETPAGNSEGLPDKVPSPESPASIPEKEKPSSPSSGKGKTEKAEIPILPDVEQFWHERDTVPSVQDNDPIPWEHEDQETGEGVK
TEAD-YAP block: TEAD-YAP interaction inhibition, primary screen, TEAD-YAP interaction inhibitor project, luminescence, HEK-TIYL cells | TEAD-Gal4/YAP UAS-luciferase luminescence | 1.4% of 640,000 active | inhibition, % at 9.12 µM; in the data active means inhibition above about 32%;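 further: 0% = median of test compound wells and 100% = reference inhibitor wells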
MITF primary: MITF inhibitors, primary screen, biochemical, AlphaScreen, human; Microphthalmia-associated transcription factor (Homo sapiens), O75030; AlphaScreen MITF homodimerization, bead proximity signal; inhibition, % at 2.6 µM; 0.91% of 650,000 active; AID 1259374, 2018; in the data active means inhibition above about 50%;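 further: 0% = vehicle wells with protein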
MITF inh conf: MITF inhibitors, retest of hits, confirmation, biochemical, AlphaScreen, triplicate; shares compounds with MITF primary; AlphaScreen MITF homodimerization, biotin/His-MITF beads; inhibition, % at 2.6 µM; 16% of 4,700 active;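 active means inhibition above a cutoff derived from the DMSO control wells, cut at about 28% in these data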;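 further: 0% = MITF dimer wells with DMSO only; inhibitors lower the bead chemiluminescence by keeping MITF from dimerizing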
AlphaScreen DR: AlphaScreen optical interference compounds, dose response, counter-screen, biochemical, HTS; shares compounds with MITF primary; AlphaScreen optical interference counterscreen, cell-free; IC50, µM; 6% of 480 active; AID 1259373, 2018; call rule not given here
AlphaScreen intf2: AlphaScreen optical interference compounds, counter-screen for MITF inhibitor project, biochemical, triplicate; shares compounds with MITF primary; LysRS AlphaScreen counterscreen, signal interference; inhibition, % at 2.6 µM; 7.6% of 4,700 active; AID 1259376, 2018;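 active means inhibition above a cutoff derived from the DMSO control wells, cut at about 30% in these data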
The depositor's hits bear a star; x = no result shown; ! = repeats disagree.

SMILES	FBW7 activator	GPR151 ag	TEAD-YAP block	MITF primary	MITF inh conf	AlphaScreen intf2	others
O=C(c1cccnc1)N1CCN(Cc2cccc(Br)c2)CC1	0	3	1	65*	4	15
Cc1occc1C(=O)N/N=C/C1CC=CCC1 (centres undefined)	0	-4	-45	81*	-10	-5
Cc1cccc(CC(=O)Nc2c3c(nn2-c2ccc(F)cc2)CS(=O)C3)c1 (centres undefined)	0	-1	11	88*	-7	-6
CCCCS(=O)(=O)C1CCCCC1OC(=O)CCN1CCCCC1 (centres undefined)	0	-2	9	51*	15	0
CCOC(=O)N1CCN(C(=O)CN2Cc3cc(Cl)ccc3OC(C)C2)CC1 (centres undefined)	0	1	12	2	x	x
CCSc1nc(-c2ccccc2)ccc1C#N	0	0	-8	-5	x	x
CCN(CC)c1nc(NCc2cccc(C(F)(F)F)c2)nc(N2CCN(Cc3ccc4c(c3)OCO4)CC2)n1	0	-1	6	2	x	x
CN=C1SC(C(=O)Nc2ccccc2)CC(=O)N1C (centres undefined)	0	0	10	15	x	x
CC(=O)n1c2c(c3ccccc31)OC(N)=C(C#N)C2c1ccc(F)cc1 (centres undefined)	0	1	6	-4	x	x
CC1(c2cc(C(F)(F)F)n3nc(C(=O)N4CCC(c5ccncc5)CC4)cc3n2)CC1	0	1	-21	56*	-15	-7
O=C(c1cccnc1)N1CCN(Cc2ccccc2[N+](=O)[O-])CC1	0	-1	5	82*	-2	-3
CCOC(=O)C1C(=O)C=C(c2cccs2)CC1c1cccc(OC)c1 (centres undefined)	1	-1	-6	14	x	x
CCSCCOC(=O)C1=C(C)NC2=C(C(=O)CC(c3ccccc3)C2)C1c1cccc(OC)c1OC (centres undefined)	1	0	5	13	x	x
COCCC(=O)NC(C)c1nnc2n1CCN(Cc1cccc(Oc3ccccc3)c1)CC2 (centres undefined)	0	-1	-5	1	x	x
Cc1cc(CNS(=O)(=O)c2ccc(CC(C)C)cc2)no1	0	0	6	11	x	x
CC(C)CC(=O)N1CCN(c2ccc(-c3ccccn3)nn2)CC1	-2	-3	-5	125*	114*	101*
Cc1ccc(CN2CCN(C(=O)c3cccnc3)CC2)cc1	0	-1	9	54*	-3	-6
c1ccc(C2C3=C(CCCC3)SC3=C2CCCC3)cc1	0	0	7	70*	-1	-7
COCCCNC(=O)c1cccc(NS(=O)(=O)c2ccc(Cl)cc2)c1	0	-2	-6	11	x	x
Cc1ccc(C(C)C)cc1OCCNC(C)C	1	-2	6	89*	1	4
CCOc1ccccc1C1C(C#N)=C(SCc2ccccc2)NC(C)=C1C(=O)Nc1ccccc1 (centres undefined)	0	-1	10	10	x	x
COc1ccc(OC)c(CN2CCN(Cc3ccccc3Cl)CC2)c1	0	-1	-2	77*	14	16
CCN1CCN(C(=O)/C(C#N)=C/c2cc(C)n(C3CCCC3)c2C)CC1	1	-2	-15	15	x	x
c1ccc(-c2cc(N3CCOCC3)nc(-c3ccccn3)n2)cc1	0	3	18	77*	12	11
O=C1CC(c2ccc3c(c2)OCCO3)Oc2ccccc21 (centres undefined)	0	-1	-32	6	x	x
O=C1C(=O)N(CCOCCO)C(c2cccs2)/C1=C(\O)c1ccc(F)cc1 (centres undefined)	0	-1	4	55*	2	-6
COc1ccc(OC)c(-n2c(=S)[nH]c3cc(C(=O)Nc4cccnc4)ccc3c2=O)c1	0	-1	-6	-10	x	x
COc1cc(CNCc2ccccc2C(F)(F)F)cc(OC)c1OC	0	2	-1	65*	-7	5

Bioassay records from PubChem BioAssay.
